# Reference: PubChem BioAssay
# Calls of active or inactive are those of the source. Unless noted, no stated cut-off is given here; in the data, active means nuclear beta-catenin stimulation mostly above about 4.2% (no sharp cut-off); inactive means mostly below about 10%.
# Columns and labels:
# [1] = Wnt pathway potentiators raising nuclear beta-catenin – imaging, WNT3A-conditioned medium, mouse C2C12, NPC library, primary screen (AID 1117326); conditions: stronger effect = higher value
# [2] = stimulators of insulin release from INS-1E, primary screen, cell-based, 5 mM glucose, NPC library (AID 1117329;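 active means compound raises insulin release from rat beta cells at 5 mM glucose, no numeric limit stated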); conditions: rat INS-1E insulin secretion, at 10 µM, stronger effect = higher value
# [3] = GLP1 release stimulators, primary, NCI-H716, NPC library (AID 1117341;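 active means compound raises GLP1 secretion from the human gut endocrine cells, with no numeric limit stated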); conditions: NCI-H716 cells, at 10 µM, stronger effect = higher value
# [4] = viability loss with induced miR-34 in A549 – imaging, A549 dox-inducible miR-34, nuclei and caspase counts, primary screen (AID 1347080;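 active means compounds whose cell count with miR-34 switched on is under 0.7 times the count with it off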); conditions: A549 miR-34 inducible, Hoechst nuclei count, 48 h
# [5] = MELAS cybrid and Rieske KO viability enhancers – cell-based, MELAS cybrids, Rieske KO mouse fibroblasts, CellTiter-Glo, primary screen (AID 1508586;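 active means mean z-score across replicates of 1.96 or higher in either the MELAS or the Rieske mutant cell line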;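 further: z relative to plate mean and SD of compound and empty wells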); conditions: low glucose
# [6] = galactose survival enhancers in mitochondrial complex I cybrids – cell-based, galactose medium, ATP luminescence, primary screen (AID 1645843;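 active means z-score of at least 1.8 in each of two replicates, scored against plate mean and spread of sample wells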;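 further: positive z means more ATP and so rescue of galactose-driven cybrid death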); conditions: complex I mutant cybrid cells, 72 h, stronger effect = higher value
# [7] = target: 6-phosphogluconate dehydrogenase, decarboxylating (Homo sapiens) (UniProt P52209); experiment: inhibition of human phosphogluconate dehydrogenase – biochemical, recombinant enzyme, NADPH absorbance, primary screen (AID 1159550;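 active means at least 20% inhibition of 6-phosphogluconate dehydrogenase activity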); conditions: recombinant 6PGD, NADPH absorbance 341 nm; at 10 µM; stronger effect = higher value
# [8] = growth inhibition of GSK3B-pretreated HCT116 cells – cell-based, CellTiter-Glo, 0.2 to 20 µM (AID 1117336;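 active means compounds lowering colon cancer cell viability after pretreatment blocking the GSK3B kinase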); conditions: HCT116 viability after GSK3B inhibitor, at 20 µM, stronger effect = higher value
# [9] = HCT116 colon cancer cell growth inhibition, primary screen, CellTiter-Glo luminescence, NPC library (AID 1117342;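 active means compounds that lower survival of HCT116 colon cancer cells in the luminescence readout, no numeric limit stated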); conditions: at 20 µM (top of the series)
# [10] = reduced SW480 viability measured with CellTiter-Glo, NPC library, primary (AID 1117343;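 active means compounds that lower viability of the colon cancer cells in the luminescence readout, with no numeric limit stated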); conditions: CellTiter-Glo luminescence; at 20 µM (top of the series)
# [11] = NPC library primary testing for decreased DLD-1 cell viability via CellTiter-Glo (AID 1117346;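 active means compounds that lower survival of DLD-1 colon cancer cells in the luminescence readout, no cutoff given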); conditions: DLD-1 viability, CellTiter-Glo luminescence; at 20 µM (top of the series)
# [12] = inhibition of endothelial tube formation, primary screen, imaging, VEGF stimulated, CD31 staining, tube area, NPC library (AID 1117340;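 active means compound that reduces growth-factor-driven endothelial tube area in a mixed cell culture, no cutoff stated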); conditions: VEGF-stimulated ADSC/ECFC co-culture, at 10 µM, stronger effect = higher value
# [13] = system: Aerobactin synthetase IucA (Klebsiella pneumoniae, hypervirulent); experiment: biochemical IucA inhibition screen of LOPAC library by absorbance (AID 1346212; call rule not given here;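 further: 100% = no compound wells and 0% = no enzyme wells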); conditions: IucA enzyme assay, absorbance (OD) readout; stronger effect = lower value;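 tested at 8 µM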
# [14] = P. berghei load reduction in hepatocytes – cell-based, HepG2, luciferase luminescence, HepG2 viability, primary screen (AID 624349; in the data active means parasite load remaining mostly below about 12%, no sharp cut-off; inactive means mostly above about 10%;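 further: 100% = mean of DMSO negative control wells on the same plate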); conditions: P. berghei liver stage in HepG2, luciferase luminescence, concentration not given here; parasite load remaining: stronger effect = lower value; viability: measured here: HepG2 viability without parasites
# [15] = EMT-state selective cytotoxicity in co-culture – imaging, PC-3E GFP, TEM4-18 mCherry, primary screen (AID 1345086;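 active means compounds killing one labelled cell type while sparing the other, by normalised counts and ratio limits, not self-fluorescent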;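 further: cells exposed to compound for 72 h before imaging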;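 on red/green cell ratio (normalised): normalised mesenchymal count divided by normalised epithelial count so high means epithelial killing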); conditions: PC-3E GFP / TEM4-18 mCherry co-culture, imaging cell counts, at 1 µM
# [16] = measured here: relative caspase fold change +Dox/-Dox
# [17] = measured here: total cells with miR-34 induction, stronger effect = lower value
# [18] = measured here: total cells without miR-34 induction
# Chain of 6-phosphogluconate dehydrogenase, decarboxylating (Homo sapiens) (P52209 whole entry, looked up): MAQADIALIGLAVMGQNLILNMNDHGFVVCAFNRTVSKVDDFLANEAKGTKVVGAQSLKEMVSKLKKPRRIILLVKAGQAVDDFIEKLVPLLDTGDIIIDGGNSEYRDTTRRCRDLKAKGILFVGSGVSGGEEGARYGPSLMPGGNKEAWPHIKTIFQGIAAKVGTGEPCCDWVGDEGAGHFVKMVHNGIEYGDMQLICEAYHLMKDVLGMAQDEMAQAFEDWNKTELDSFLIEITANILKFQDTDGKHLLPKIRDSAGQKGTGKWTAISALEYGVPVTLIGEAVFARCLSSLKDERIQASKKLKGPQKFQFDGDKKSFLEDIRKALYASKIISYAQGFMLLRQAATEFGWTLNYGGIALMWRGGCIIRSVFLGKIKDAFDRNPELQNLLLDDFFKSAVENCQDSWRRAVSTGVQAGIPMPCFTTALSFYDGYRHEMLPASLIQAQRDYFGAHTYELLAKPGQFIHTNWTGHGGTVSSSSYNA
smiles,measurement,setting,value
c1ccc2c(c1)Sc1ccccc1N2CC1CN2CCC1CC2 (stereo not drawn),nuclear beta-catenin stimulation,[1]; at 10 µM,50.9% (active)
same,nuclear beta-catenin stimulation,"[1]; stimulation, at 2 µM",-0.7%
same,insulin secretion stimulation,[2],11.5% (inactive)
same,GLP1 secretion stimulation,[3],26.8% (active)
same,fold change,[4]; stronger effect = lower value,0.854 (inactive)
same,fold change,[4]; [16],0.648
same,cell count,[4]; [17],6390
same,cell count,[4]; [18],7490
same,z-score,"[5]; MELAS cybrid survival, CellTiter-Glo 48 h, stronger effect = higher value",-0.772 (inactive)
same,z-score,"[5]; Rieske KO mouse fibroblast survival, CellTiter-Glo 72 h",-0.213
same,z-score,[6],-2.58 (inactive)
COc1cccc2c1C(=O)c1c(O)c3c(c(O)c1C2=O)C[C@@](O)(C(=O)CO)CC3OC1CC(N2CCOC(OC)C2)C(O)C(C)O1 (stereo partly drawn),nuclear beta-catenin stimulation,[1]; at 10 µM,13.6% (active)
same,nuclear beta-catenin stimulation,"[1]; stimulation, at 2 µM",47.6%
same,insulin secretion stimulation,[2],1.1% (inactive)
same,GLP1 secretion stimulation,[3],7.5% (inactive)
CCOP(=S)(OCC)SCSc1ccc(Cl)cc1,nuclear beta-catenin stimulation,[1]; at 10 µM,1.3% (inactive)
same,nuclear beta-catenin stimulation,"[1]; stimulation, at 2 µM",-1.3%
same,insulin secretion stimulation,[2],-1.15% (inactive)
same,GLP1 secretion stimulation,[3],-0.9% (inactive)
ClC1=C(Cl)[C@@]2(Cl)[C@@H]3[C@H]4C[C@@H]([C@H]5O[C@@H]45)[C@H]3[C@@]1(Cl)C2(Cl)Cl,inhibition,[7],-14% (inactive)
C[C@]12C=CC(=O)C=C1CC[C@@H]1[C@@H]2CC[C@]2(C)C(=O)CC[C@@H]12,inhibition,[7],-9.35% (inactive)
O=C1NCN(c2ccccc2)C12CCN(CCCOc1ccc(F)cc1)CC2,nuclear beta-catenin stimulation,[1]; at 10 µM,0.4% (inactive)
same,nuclear beta-catenin stimulation,"[1]; stimulation, at 2 µM",8.5%
same,viability decrease,[8],84.2% (active)
same,inhibition of viability,[9],59.4% (active)
same,viability decrease (inhibition),[10],91% (active)
same,viability decrease (inhibition),[11],87.1% (active)
CCS(=O)CCSP(=O)(OC)OC (stereo not drawn),inhibition,[7],1.58% (inactive)
CCc1cccc(C)c1N(C(=O)CCl)C(C)COC (stereo not drawn),inhibition,[7],3.27% (inactive)
ClC1=C(Cl)[C@]2(Cl)[C@H]3[C@H]([C@@H]4C=C[C@H]3C4)[C@@]1(Cl)C2(Cl)Cl,inhibition,[7],6.64% (inactive)
O=S1OCC2C(CO1)C1(Cl)C(Cl)=C(Cl)C2(Cl)C1(Cl)Cl (stereo not drawn),inhibition,[7],5.97% (inactive)
CC(C)(C)c1ccc(O)cc1,insulin secretion stimulation,[2],0% (inactive)
same,viability decrease,[8],-1.5% (inactive)
same,tube area decrease,[12],-21.2% (inactive)
same,GLP1 secretion stimulation,[3],3.8% (inactive)
same,inhibition of viability,[9],7.9% (inactive)
same,viability decrease (inhibition),[10],15.7% (inactive)
same,viability decrease (inhibition),[11],4.65% (inactive)
C=CCN1CC[C@]23CCCC[C@H]2[C@H]1Cc1ccc(O)cc13,nuclear beta-catenin stimulation,[1]; at 10 µM,3.5% (inactive)
same,nuclear beta-catenin stimulation,"[1]; stimulation, at 2 µM",0.3%
same,insulin secretion stimulation,[2],12.2% (inactive)
same,GLP1 secretion stimulation,[3],8.3% (inactive)
same,remaining activity,[13],94.8% (inactive)
C=C[C@H]1CN2CCC1C[C@H]2[C@H](OC(=O)OCC)c1ccnc2ccc(OC)cc12 (stereo partly drawn),inhibition,[7],4.32% (inactive)
CNC(=O)O/N=C/C(C)(C)SC,inhibition,[7],-1.92% (inactive)
COP(=S)(OC)Oc1ccc(Sc2ccc(OP(=S)(OC)OC)cc2)cc1,parasite load remaining,[14],25% (inactive)
same,viability,[14],137%
same,nuclear beta-catenin stimulation,[1]; at 10 µM,5.7% (inactive)
same,nuclear beta-catenin stimulation,"[1]; stimulation, at 2 µM",-0.8%
same,insulin secretion stimulation,[2],0.05% (inactive)
same,GLP1 secretion stimulation,[3],-8.7% (inactive)
same,inhibition,[7],-4.06% (inactive)
same,red/green cell ratio (normalised),[15]; actives lie on both sides,0.91 (inactive)
same,normalised cell number,[15]; measured here: epithelial PC-3E GFP cell survival,1.08
same,normalised cell number,[15]; measured here: mesenchymal TEM4-18 mCherry cell survival,0.98
same,fold change,[4]; stronger effect = lower value,0.838 (inactive)
same,fold change,[4]; [16],1.68
same,cell count,[4]; [17],9320
same,cell count,[4]; [18],11100
COC(=O)c1ccccc1C(=O)OC,nuclear beta-catenin stimulation,[1]; at 10 µM,-1.6% (inactive)
same,nuclear beta-catenin stimulation,"[1]; stimulation, at 2 µM",-0.6%
same,insulin secretion stimulation,[2],0.5% (inactive)
same,GLP1 secretion stimulation,[3],-5.4% (inactive)
Fc1cc(Br)ccc1CBr,nuclear beta-catenin stimulation,[1]; at 10 µM,-0.7% (inactive)
same,nuclear beta-catenin stimulation,"[1]; stimulation, at 2 µM",13%
same,viability decrease,[8],3.1% (inactive)
same,tube area decrease,[12],-4.2% (inactive)
same,inhibition of viability,[9],-1.5% (inactive)
same,viability decrease (inhibition),[10],5.9% (inactive)
same,viability decrease (inhibition),[11],9.1% (inactive)
COCC(C)N(C(=O)CCl)c1c(C)csc1C (stereo not drawn),nuclear beta-catenin stimulation,[1]; at 10 µM,0.5% (inactive)
same,nuclear beta-catenin stimulation,"[1]; stimulation, at 2 µM",2.6%
same,insulin secretion stimulation,[2],0.7% (inactive)
same,GLP1 secretion stimulation,[3],-0.9% (inactive)
CC1(C)[C@H](C=C(Cl)Cl)[C@@H]1C(=O)OCc1c(F)c(F)cc(F)c1F,nuclear beta-catenin stimulation,[1]; at 10 µM,-2.8% (inactive)
same,nuclear beta-catenin stimulation,"[1]; stimulation, at 2 µM",-1.8%
same,insulin secretion stimulation,[2],0.45% (inactive)
same,GLP1 secretion stimulation,[3],-5.4% (inactive)
